# RE007 growth inh = qHTS Assay for Inhibitors of the HIV-1 protein Vpr; S. pombe RE007 Vpr strain, BacTiter-Glo ATP luminescence, 24 h; Potency, µM (highest dose often 92.2 µM), without a hit: at the top dose activity change, negative = less growth, usual class: inhibitors; actives 0.21% (n = 360,000); active = well fitted falling curve with a large enough effect; inconclusive = small, poorly fitted or top-dose-only effect; inactive = no such curve, though single readings can be large or run the other way; note: nearly all actives have a fitted effect of over 50% in size
#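 Fission yeast strain RE007, carrying one chromosomally integrated HIV-1 vpr copy, was seeded at OD 0.01 in PMG+AL medium with 23 nL pinned compound. After 24 h at 30 °C and 99% humidity, viability was read by BacTiter-Glo luminescence.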
# AMA1 RON2 block = qHTS for Inhibitors of AMA1-RON; Towards Development of Antimalarial Drug Lead: Primary Screen. actives 0.2% (n = 360,000). Plasmodium falciparum AMA1 (3D7) - RON2 peptide interaction. Potency, µM (highest dose often 58.2 µM), for inactives: at the highest dose activity change, negative = inhibition, most hits filed as inhibitors. AlphaScreen AMA1-biotinylated RON2 peptide binding;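 note: 0% = vehicle wells and -100% = peptide control; nearly all actives have a fitted effect of over 45% in size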
#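 AMA1 (3D7) with his tag at 25 nM final met compounds first, then biotinylated RON2 peptide at 25 nM; detection used donor plus acceptor beads, 10 µg/mL apiece, read by AlphaScreen after 30 min at room temperature.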
# Sm TGR inh = qHTS Assay for the Inhibitors of Schistosoma Mansoni Peroxiredoxins; Schistosoma mansoni thioredoxin glutathione reductase (TGR), Q962Y6; purified TGR, DTNB reduction, TNB absorbance 405 nm; Potency, µM (titrated, usually from 114 µM), without a hit: top-dose activity change, negative = inhibition, hits mostly inhibitors; actives 3% (n = 360,000); AID 485364, 2010; note: nearly all actives have a fitted effect of over 60% in size
#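 First, TGR (20 nM dispensed) and NADPH were mixed with compound. Second, a 15 min room-temperature incubation followed. Third, further NADPH and then DTNB were added to start the reaction. Finally, TNB absorbance was monitored kinetically.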
# AmpC no deterg = qHTS Inhibitors of AmpC Beta-Lactamase (assay without detergent). P00811. AID 485341, 2010. Potency, µM (series often up to 57.1 µM), for the others: top-dose activity change, negative = inhibition, usual class: inhibitors. actives 0.52% (n = 330,000). AmpC nitrocefin hydrolysis, absorbance 480 nm, 0.0001% Triton;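 note: plate controls were no compound for no effect and no enzyme for full effect; nearly all actives have a fitted effect of over 20% in size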
# Target sequence (P00811 whole entry, looked up): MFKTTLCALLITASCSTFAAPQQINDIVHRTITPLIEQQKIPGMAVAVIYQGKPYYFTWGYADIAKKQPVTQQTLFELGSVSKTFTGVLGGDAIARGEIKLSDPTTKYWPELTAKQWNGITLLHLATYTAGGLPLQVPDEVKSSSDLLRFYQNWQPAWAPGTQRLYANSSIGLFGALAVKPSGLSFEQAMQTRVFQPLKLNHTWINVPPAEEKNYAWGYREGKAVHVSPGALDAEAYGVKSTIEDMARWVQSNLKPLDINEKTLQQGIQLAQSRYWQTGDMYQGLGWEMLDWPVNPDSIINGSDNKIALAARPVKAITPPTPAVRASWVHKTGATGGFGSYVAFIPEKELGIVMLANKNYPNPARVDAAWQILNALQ
#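 20 mM phosphate pH 7.0 + 0.01% (detergent screen) or 0.0001% Triton X-100; 5.3 nM AmpC reagent; cpd preinc 15 min RT; nitrocefin (800 uM stock) to start; A480 q20 s × 4 min; Activity was normalised to no-enzyme and no-compound control wells.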
# AmpC detergent = qHTS Inhibitors of AmpC Beta-Lactamase (assay with detergent). actives 0.041% (n = 370,000). P00811. Potency, µM (highest dose often 114 µM), for the others: top-dose activity change, negative = inhibition, hits mostly inhibitors. AmpC hydrolysis of nitrocefin, absorbance 480 nm, 0.01% Triton;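 note: 0% = no-compound wells and -100% = no-enzyme wells; nearly all actives have a fitted effect of over 25% in size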
#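 AmpC (5.3 nM in the dispensed reagent) in 20 mM phosphate pH 7.0 with 0.01% (detergent screen) or 0.0001% Triton X-100 was preincubated with compounds for 15 min at room temperature. Nitrocefin was then added from an 800 uM solution, and hydrolysis was followed at 480 nm.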
# Starred values were filed as active, the others as inactive; ? = inconclusive; . = no result shown; [ ] = dose if it differs, or a comment. Compounds with a hit are over-represented: about 3.2% of the library has one in this group of screens. Unless noted, calls come from the whole dose curve; as a rule, active = well fitted curve in the direction sought with a large enough effect; inconclusive = small, poorly fitted or top-dose-only effect, or another doubt; inactive = no such curve, though single readings can be large; an effect the other way counts as inactive or inconclusive. Unless noted, % is set by controls: 0 for no effect and ±100 for the full control effect; potency is the fitted concentration of half-maximal effect.
SMILES,RE007 growth inh,AMA1 RON2 block,Sm TGR inh,AmpC no deterg,AmpC detergent
CCCC(=O)Nc1nc2c(s1)COc1ccccc1-2,-4%,-2%,-3%,-22%,-6%
CC1(C)C(/C=C/C=C/C=C/C=C2\N(CCCCS(=O)(=O)O)c3ccc4ccccc4c3C2(C)C)=[N+](CCCCS(=O)(=O)[O-])c2ccc3ccccc3c21,-14%[18.4 µM],8.9µM*,.,.,.
CC(C)(C)c1ccc(C(=O)CC(Sc2ccc(Cl)cc2)C(=O)O)cc1 (stereo unspecified),-29%,1%,11µM*,-13%,-8%
CN(C)/C=C/c1onc(-c2c(Cl)cccc2Cl)c1C#N,8%,-9%,-1%,-43%,3%
Cc1ccc(CN2C(=O)N/C(=C\c3cccn3-c3cccc(C(=O)O)c3)C2=O)cc1,-12%,-9%,35µM*,-1%,-3%
COC(=O)c1ccc(NC(=O)C2C3C=CC(O3)C2C(=O)O)cc1 (stereo unspecified),?,-4%,?,-12%,?
COc1ccc(Cl)cc1NC(=O)CSc1nnc2[nH]c(=O)cc(-c3ccccc3)n12,.,.,-10%,.,-6%
COc1ccc(N=Cc2nc(-c3ccccc3)oc2OC(C)=O)cc1,0%,5%,?,-18%,-2%
O=C(CN(Cc1ccco1)C(=O)Cn1nnc(-c2cccs2)n1)NCc1ccccc1,3%,-5%,18µM*,-20%,?
Cc1nn(-c2ccc3ccccc3c2)c(=O)c2ccccc12,-17%,10%,24%,-24%,0%
COCc1nc2cccnc2n1C1CCN(S(=O)(=O)N(C)C)CC1,.,.,1%,.,-1%
CC(C(=O)N(C)C1CCS(=O)(=O)C1)N1C(=O)/C(=C/c2ccc(F)cc2)SC1=S (stereo unspecified),-13%,11%,-27%,135%,-3%
O=[N+]([O-])c1ccc(Sc2nnnn2-c2ccccc2)nc1,?,-9%,14µM*,12%,1%
O=C(O)c1cccc(Cn2c(Cl)c(/C=N/NC(=O)c3ccccc3)sc2=O)c1,-11%,2%,56µM*,-24%,?
CC(C)CCNC(=O)C(c1ccc(O)cc1)N(Cc1cccs1)C(=O)C1COc2ccccc2O1 (stereo unspecified),3%,-12%,-3%,-32%,?
c1coc(-c2nc3ccccc3nc2-c2ccco2)c1,-12%,-24%,3.5µM*,-12%,?
CCOC(=O)c1[nH]c(C)c(C(=O)NCc2ccccc2Cl)c1C,.,.,7%,.,11%
Cc1ccc(CN(C(=O)c2ccc(OCC(C)C)cc2)c2ccccn2)o1,.,.,-4%,.,-2%
CCN(CC)c1ccc(NC(=O)C2CCN(S(=O)(=O)c3ccc4c(c3)oc(=O)n4C)CC2)c(C)c1,.,.,-6%,.,3%
COc1ccc(NC(=O)Cn2c(=O)n(-c3ccc(C)cc3)c(=O)c3c2c2cc(C)ccc2n3C)cc1,.,.,-3%,.,?
COc1ccc(/C(O)=C2/C(=O)C(=O)N(CCN(C)C)C2c2ccc(OC)c(OC)c2)c(C)c1 (stereo unspecified),3%,5%,40µM*,-19%,-19%
O=C1S/C(=C/c2ccc(N3CCOCC3)o2)C(=O)N1Cc1c(F)cccc1Cl,-8%,27%,?,-10%,2%
COc1cc(OC)cc(-c2nc3ccccc3c(=O)n2OC(=O)c2ccccc2C)c1,2%,0%,7%,-16%,-15%
CCCCNC(=O)/C(=C\c1ccc([N+](=O)[O-])o1)NC(=O)c1ccccc1,-26%,-6%,45µM*,12%,2%
CCC(=O)N1c2ccccc2NC2=C(C(=O)CC(c3ccco3)C2)C1c1ccco1 (stereo unspecified),-13%,8%,?,-38%,9%
SMILES,RE007 growth inh,AMA1 RON2 block,Sm TGR inh,AmpC no deterg,AmpC detergent
Cc1cc(N2C(=O)CC(N3CCC(n4c(=O)[nH]c5ccccc54)CC3)C2=O)no1 (stereo unspecified),?,11%,22µM*,-20%,-4%
CN(C)c1cccc(NC(=O)C2Cc3c(-c4ccc(Cl)cc4)ccnc3O2)c1 (stereo unspecified),-16%,25µM*,.,.,.
CCCC(=O)Nc1sc2c(c1C#N)CC(C)(C)NC2(C)C,-4%,0%,-10%,-21%,-5%
COc1ccc(C(C[N+](=O)[O-])c2c(-c3ccccc3)cc3ccccn23)c(OC)c1 (stereo unspecified),?,-11%,56µM*,-33%,5%
CCOc1ccc(/C=C2/C(=O)NC(=O)N(CCc3ccc(F)cc3)C2=O)cc1,-9%,7%,?,-29%,4%
O=C(Cc1cccs1)N/N=C/C=C/c1ccco1,18%,-9%,4µM*,-26%,?
COc1ccc(N2C(=O)CC(N3CCN(c4ccccc4OC)CC3)C2=O)cc1 (stereo unspecified),-26%,4%,?,13%,-6%
c1ccc(N2CC3CCc4ccccc4C3=N2)cc1 (stereo unspecified),-4%,135%,45µM*,-34%,-4%
Cc1cccc(N(C)C(=O)CCS(=O)(=O)c2ccc3c(c2)oc(=O)n3C)c1,.,.,40µM*,.,4%
CCOC(=O)C(=O)C1=C(N2CCOCC2)/C(=C\c2cccc([N+](=O)[O-])c2)CC1,-13%,-7%[2.32 µM],40µM*,-4%,-5%
Cn1nnnc1Sc1ncnc2scc(-c3cccs3)c12,.,.,3.5µM*,-21%,-9%
CC1CCCN(S(=O)(=O)c2ccc3c(c2)CCN3C(=O)CCC(=O)O)C1 (stereo unspecified),.,.,6%,.,13%
Oc1ccc(/C=N/N2CCCCC2)cc1O,-8%,11%,2.8µM*,-21%,2%
N/C(Cc1ccc(Cl)cc1Cl)=N\OC(=O)c1cccs1,18µM*,-1%,-5%,0.32µM*,4%
COC(=O)N1C(=O)[C@](c2ccccc2)(C2CCCCC2)N1C(=O)OC,-8%,5%,5µM*,67%,4%
CCOc1ccccc1N1C(=O)NC(=O)/C(=C/c2ccc3c4c(cccc24)CC3)C1=O,-16%,0%,32µM*,249%,-3%
COc1ccc(CN2CCCN(CC(=O)Nc3ccc(Br)cc3F)S2(=O)=O)cc1,.,.,7%,.,0%
O=C(CCn1c(=O)oc2ccccc21)n1c(=O)oc2ccccc21,20%,8%,16µM*,-29%,-3%
COc1cc(CNC(=O)C2CCCC2)cc(OC)c1OC,-10%,12%,3.2µM*,0%,?
NC(=S)N/N=C/c1ccc(-c2cc(Cl)c(Cl)cc2Cl)o1,4%,64%,12%,20µM*,0%
COc1cccc2oc3cc(C#Cc4ccccn4)ccc3c(=O)c12,7%,19%,7.9µM*,34%,-10%
Cc1nc2ccccc2c(=O)n1Cc1ccco1,-1%,-4%,0%,-21%,-7%
Cc1c(Cl)cccc1NC(CC(=O)c1ccccc1)C(=O)OCC(=O)c1cccs1 (stereo unspecified),?,-28%,8.9µM*,-19%,6%
O=C(CCS(=O)(=O)c1ccccc1)N(CCCN1CCOCC1)c1nc2ccccc2s1,-25%,6%,2.5µM*,201%,-5%
